# FLuc inh – blocks purified firefly luciferase enzyme activity; P08659; AID 1347043; Potency, µM (top dose mostly 115 µM), actives largely listed as inhibitors; purified P. pyralis luciferase, luminescence, biochemical; 76,000 tested, 2.5% active; note: nearly all actives have a fitted effect of over 65% in size
# Target sequence (P08659 whole entry, looked up): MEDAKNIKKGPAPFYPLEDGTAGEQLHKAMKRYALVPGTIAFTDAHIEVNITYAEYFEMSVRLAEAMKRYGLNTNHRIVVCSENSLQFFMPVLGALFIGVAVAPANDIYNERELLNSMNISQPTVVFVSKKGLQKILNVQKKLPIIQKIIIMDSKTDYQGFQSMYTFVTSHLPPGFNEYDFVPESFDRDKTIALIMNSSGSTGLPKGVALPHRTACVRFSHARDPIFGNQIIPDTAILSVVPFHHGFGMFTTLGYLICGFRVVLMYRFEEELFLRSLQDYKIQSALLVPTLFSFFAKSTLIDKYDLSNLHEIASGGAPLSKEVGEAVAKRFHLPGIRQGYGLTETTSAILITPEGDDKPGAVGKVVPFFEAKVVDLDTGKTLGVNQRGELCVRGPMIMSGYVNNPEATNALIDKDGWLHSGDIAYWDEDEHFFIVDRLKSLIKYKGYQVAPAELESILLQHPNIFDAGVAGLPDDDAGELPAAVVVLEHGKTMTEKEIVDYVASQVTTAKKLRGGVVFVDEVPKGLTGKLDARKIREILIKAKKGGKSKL
#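 Purified P. pyralis luciferase (10nM final) in 50mM Tris acetate pH 7.5, 10mM Mg acetate, 0.01% Tween-20, 0.05% BSA with 10uM D-luciferin and 10uM ATP. Compounds titrated qHTS. Luminescence imaged on CCD.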
# hNpr1 antagonist – antagonists of human natriuretic peptide receptor Npr1; P16066; HEK293 hNpr1 GloSensor cGMP, ANP-stimulated luminescence; Potency, µM (doses to about 46.3 µM), for inactives: at the top dose activity change, negative = inhibition, usual class: inhibitors; 76,000 tested, 1.6% active; AID 1347048; calls by dose curve; note: nearly all actives have a fitted effect of over 60% in size
#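 HEK293 cells stably expressing human Npr1 and cGMP GloSensor pGS-40F, loaded 2 h with 2% GloSensor reagent, given compound 30 min at room temperature. Luminescence read before and 20 min after 0.1 nM hNppA.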
# 3T3 cytotox – NIH 3T3 cell cytotoxicity. NIH 3T3 viability, CellTiter-Glo ATP luminescence, 48-72 h. Potency, µM (titrated, usually from 96.7 µM), for inactives: top-dose activity change, negative = cytotoxicity, actives largely listed as inhibitors. 94,000 tested, 4.3% active. AID 1345082; note: nearly all actives have a fitted effect of over 55% in size
#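 First NIH 3T3 cells are plated at 400 cells/well; next compound is pinned in; then plates incubate 48 or 72 hr at 37 °C; finally CellTiter-Glo is added and luminescence read after 10 min.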
# HEK293 viab – reduces viability of HEK-293 SNCA reporter cells | HEK-293-SNCA-luc viability, GF-AFC fluorescence, 24 h | Potency, µM (highest dose often 57.1 µM), for inactives: at the highest dose activity change, negative = cytotoxicity, hits mostly cytotoxic | 150,000 tested, 0.12% active;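 note: 0% = DMSO-treated cells and -100% = medium-only wells without cells; nearly all actives have a fitted effect of over 30% in size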
#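 Cytotoxicity counterscreen: after 24 h compound treatment of genome-edited SNCA-luciferase HEK-293 cells, live-cell protease substrate GF-AFC read by fluorescence after 30 min; activity scaled between DMSO (0%) and medium-only (-100%), curves Hill-fitted.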
# HEK293 tox – cytotoxic compounds in HEK 293 cells | HEK 293 viability, ATP luminescence (CellTiter-Glo), 48-72 h | Potency, µM (series often up to 115 µM), for the others: top-dose activity change, negative = cytotoxicity, most hits filed as inhibitors | 94,000 tested, 6.6% active; note: nearly all actives have a fitted effect of over 60% in size
#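 Luminescence from cellular ATP, measured with CellTiter-Glo, indicates HEK 293 viability. Cells plated at 250 cells/well are treated with compound for 48 or 72 hr at 37 degree Celsius before reagent addition.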
# SNCA expr inh – inhibitors of alpha-synuclein (SNCA) gene expression | HEK-293 SNCA-luciferase knock-in, luminescence, 24 h | Potency, µM (series often up to 57.2 µM), for inactives: at the highest dose activity change, negative = inhibition, hits mostly inhibitors | 140,000 tested, 0.17% active | AID 1671194;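 note: plate controls were DMSO cells for no effect and cell-free wells for full effect; nearly all actives have a fitted effect of over 45% in size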
# The depositor's hits bear a star; i = inactive; ? = inconclusive; · = no result given; ! = a repeat was not active; [ ] = remark or other dose. Rows were chosen to be rich in hits. Some 7.4% of all compounds tested hit in one or more screens of this group. Unless noted, calls come from the whole dose curve; as a rule, active = well fitted curve in the direction sought with a large enough effect; inconclusive = small, poorly fitted or top-dose-only effect, or another doubt; inactive = no such curve, though single readings can be large; an effect the other way counts as inactive or inconclusive. Unless noted, % is set by controls: 0 for no effect and ±100 for the full control effect; potency is the fitted concentration of half-maximal effect.
SMILES,FLuc inh,hNpr1 antagonist,3T3 cytotox,HEK293 viab,HEK293 tox,SNCA expr inh
O=C(C[C@@H]1CCNC[C@@H]1Cc1cc(COc2ccccc2)on1)N1CCC(Cc2ccccc2)CC1,i,-17%,28µM*,-27%,25µM*,-9%
COc1ccccc1Nc1ccnc(N2CCC(NC(=O)C3CC3)CC2)n1,·,·,-28%,9%,-22%,-3%
Cn1ncc2c(C(=O)NCC(F)(F)F)cc(C(C)(C)C)nc21,·,·,?,14%[87.6 µM],?,7%[87.6 µM]
O=C(c1cnccn1)N1CCC2(CC1)CCC(O)(CN1CCc3ccccc31)CC2,·,·,?,-8%,?,-25%
Cc1cc(=O)n(CC(=O)Nc2ccc(C)c(Cl)c2)c(N2CCc3ccccc3C2)n1,i,-7%,?,5%,?,17%
C=CCNC(=O)[C@@H]1Cc2cn(CC3CC3)c3cccc(c23)[C@H](CC(C)C)N1,i,-16%[70.6 µM],?,-10%[87.6 µM],50µM*,?
COc1ccc(NC(=O)N[C@@H]2C=C[C@@H](c3c(C)nn(CCC#N)c3C)C2)cc1,i,-13%[70.6 µM],?,-12%[87.6 µM],?,6%[87.6 µM]
O=C(Nc1cccc(C(F)(F)F)c1)c1nc2c(o1)CCN(Cc1nccs1)CC2,16µM*,35µM*,?,-8%[87.6 µM],?,7%[87.6 µM]
O=C(Cc1cccc(Cl)c1)NC1CCN(C(=O)c2ccc(-c3cccs3)cc2)CC1,·,·,?,9%[12.5 µM],?,-13%
O=C(NCc1ccc(F)cc1)C1CCN(c2cc(C(F)(F)F)ncn2)CC1,i,?,?,2%,?,-2%
OCC1(CN2CCCC2)CCN(Cc2c(Cl)cccc2Cl)CC1,i,2%,?,-3%,?,6%
COc1ccccc1C(=O)N1CCCn2nc(C)c(-c3ccccc3OCc3ccccc3)c21,i,-2%,?,6%,?,-29%
CC(C)C[C@@H]1N[C@H](C(=O)N2CCOCC2)Cc2cn(CC3CC3)c3cccc1c23,i,-14%[70.6 µM],?,-4%[87.6 µM],89µM*,9%[87.6 µM]
Cc1cc(-c2cc(-c3ccccn3)nc3c(C)noc23)ccn1,i,0%[70.6 µM],?,6%[87.6 µM],?,-9%[87.6 µM]
Cn1nc(C2CC2)cc1NC(=O)c1cccc(Cl)c1,·,·,?,6%[87.6 µM],-20%[172 µM],22%[87.6 µM]
CCc1nc2c(c(-c3ccc(O)cc3)n1)CN(Cc1cccn1C)CC2,·,·,?,3%[87.6 µM],?,-13%[87.6 µM]
COc1ccc(-c2cn3cc(C(=O)N4CCN(C)CC4)nc3s2)cc1,·,·,-20%,6%,?,153%
N#Cc1cccc(-c2c(C(=O)NC3CCCCCC3)nc3sccn23)c1,·,·,-6%,9%,i,35%
CN(C)C[C@@H]1CN(C2CCOCC2)C[C@H]1NC(=O)c1ccc(F)c(Cl)c1,i,-10%,?,9%,79µM*,-15%
O=C(c1ccc2oc(-c3ccnc(Cl)c3)nc2c1)N1CCOCC1,·,·,35µM*,-5%[12.5 µM],?,-23%
Cc1ccc(-c2cccc(CN3CCCC(NC(=O)Cc4ccccn4)C3)c2)cc1Cl (stereo unspecified),·,·,25µM*,-17%,-20%,?
O=C(NCc1ccc2c(c1)OCO2)c1nc(-c2ccc(Cl)cc2Cl)c2ccccn12,i,4%,?,3%,32µM*,9%
O=C(Cc1cccc(O)c1)N1CC(CNc2ccccc2)C2(C1)CN(c1ccccc1)C2 (stereo unspecified),i,-18%[70.6 µM],22µM*,?,32µM*,?
COc1ccc(F)cc1-c1ccc(CN2CCCCC2C(=O)NCc2ccccc2)cc1 (stereo unspecified),·,·,?,·,32µM*,·
O=C(CCC1CCN(c2cc(NC3CC3)ncn2)CC1)NCc1ccc(F)cc1F,?,?,?,-6%,?,3.5µM*
SMILES,FLuc inh,hNpr1 antagonist,3T3 cytotox,HEK293 viab,HEK293 tox,SNCA expr inh
O=C1NC(=NC2CCCCC2)C2(CCCN(Cc3ccc(F)cc3)C2)N1c1cc(F)cc(F)c1 (stereo unspecified),·,·,?,-18%,?,?
COC(=O)N1CCC(C(=O)N2CCC(c3nc4ncccc4[nH]3)CC2)CC1,·,·,i,-20%,i,2%
O=C(c1ccc(F)cc1)N1CCCC2(CNc3ncccc3[S+](=O)([O-])N2)C1 (stereo unspecified),·,·,i,·,4%,·
Cc1c(F)cccc1NC(=O)N1CCCC(c2noc(COc3ccccc3F)n2)C1 (stereo unspecified),14µM*,?,?,12%,?,136%
COc1cccc(-c2ccc(C(=O)N3CCC(C(=O)NC4CCCCC4)CC3)cc2)c1,·,·,?,1%[12.5 µM],?,-4%
COc1ccc(-c2nnc(C[C@@H]3C[C@@H](C(C)C)[C@H](CN4CCN(c5ncccn5)CC4)C=C3C)o2)cc1,i,-27%,?,?,40µM*,?
COc1ccccc1Cn1c(=O)c(C(=O)NCc2cccs2)nc2cccnc21,·,·,?,-15%,?,-6%
O=C(c1nc(-c2ccc(Cl)cc2)c2ccccn12)N1CCCC1,45µM*,0%[70.6 µM],?,-12%[87.6 µM],?,97%[87.6 µM]
CS(=O)(=O)c1ccc(CN2C[C@@H]3C[C@H]2C(=O)N(Cc2ccc(OC(F)(F)F)cc2)c2ccccc2O3)cc1,i,-28%,32µM*,-28%,32µM*,?
COc1ccccc1N1CCN(C(=O)C[C@@H]2C[C@@H](C(C)C)[C@H](CC#N)C=C2C)CC1,i,-18%[70.6 µM],?,-25%[87.6 µM],35µM*,-8%[87.6 µM]
COCCCn1c(C)cnc1C1CCN(C(=O)Nc2ccc3c(c2)OCCO3)C1 (stereo unspecified),45µM*,2%,i,14%,-7%,55%
Cc1cccc(C(=O)N2CC(N(Cc3ccccn3)S(C)(=O)=O)C2)c1,·,·,-3%,1%,2%,-14%
COc1cccc(CC(=O)N2CCN(C(=O)c3nnn4c3COC(c3ccccc3)C4)CC2)c1 (stereo unspecified),i,-14%,-2%,-11%,-8%,2%
COc1ccc(NC(=O)c2cc(-c3ccc[nH]3)n[nH]2)cc1,13µM*,-5%,-4%,-7%,-3%,20%
COc1cccc(CCC(=O)N2CCCN(c3cc(-c4ccc(Cl)cc4)[nH]n3)CC2)c1,i,?,35µM*,-14%,?,-15%
COc1ccc(CCN2CCC(CN(C)C(=O)NCc3ccccc3)CC2)cc1,i,0%,-23%,-10%,-5%,3%
O=C(NCCC1=CCCCC1)C1CCN(C(=O)c2ncn3c2COC(c2ccccc2)C3)CC1 (stereo unspecified),2µM*,-22%,-10%,0%,-7%,69%

# Source: PubChem BioAssay
